Shown are actives, neighbours in structure and some others; about 3.4% of the full set was active somewhere.
FBW7 act: FBW7 E3 ligase activators, primary screen, biochemical, AlphaScreen, human; AlphaScreen FBW7–phospho-cyclin E peptide binding, activator screen; normalized activity (activation), % at 26.1 µM; 650,000 compounds, 0.13% hits; AID 1259310, 2017; in the data active = normalized activity above about 1.9%;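 note: purified mutant Fbw7 with reduced substrate affinity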
MITF primary: MITF inhibitors, primary screen, biochemical, AlphaScreen, human. Microphthalmia-associated transcription factor (Homo sapiens), O75030. AlphaScreen MITF homodimerization, bead proximity signal. inhibition, % at 2.6 µM. 650,000 compounds, 0.91% hits. AID 1259374, 2018; in the data active = inhibition above about 50%;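 note: 0% = vehicle wells with protein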
Target sequence (O75030 whole entry, looked up): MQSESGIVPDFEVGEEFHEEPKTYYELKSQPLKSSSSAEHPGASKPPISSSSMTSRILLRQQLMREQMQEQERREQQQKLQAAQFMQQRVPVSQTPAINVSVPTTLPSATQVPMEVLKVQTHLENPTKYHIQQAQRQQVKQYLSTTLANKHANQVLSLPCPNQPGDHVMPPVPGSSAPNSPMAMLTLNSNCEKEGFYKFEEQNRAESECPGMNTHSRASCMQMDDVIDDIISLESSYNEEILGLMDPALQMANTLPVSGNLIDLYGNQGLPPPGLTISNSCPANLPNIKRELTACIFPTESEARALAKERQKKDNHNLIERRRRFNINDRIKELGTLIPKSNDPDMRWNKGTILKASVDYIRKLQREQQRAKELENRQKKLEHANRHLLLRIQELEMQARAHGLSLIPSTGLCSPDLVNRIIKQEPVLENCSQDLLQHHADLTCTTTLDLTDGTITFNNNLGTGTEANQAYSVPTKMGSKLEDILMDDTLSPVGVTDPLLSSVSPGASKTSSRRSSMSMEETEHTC
TEAD-YAP block: TEAD-YAP interaction inhibition, primary screen, TEAD-YAP interaction inhibitor project, luminescence, HEK-TIYL cells; 640,000 compounds, 1.4% hits; inhibition, % at 9.12 µM; TEAD-Gal4/YAP UAS-luciferase luminescence; in the data active = inhibition above about 32%;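 note: 0% = median of test compound wells and 100% = reference inhibitor wells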
GPR151 ag: activators of human GPR151, primary screen, cell-based, PathHunter beta-arrestin, luminescence; G-protein coupled receptor 151 (Homo sapiens), Q8TDV0; PathHunter beta-arrestin GPR151 cells; activation, % at 11.2 µM; 650,000 compounds, 1% hits; AID 1508602, 2020; in the data active = activation above about 4.9%;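 note: 0% = median of compound wells and 100% = cells with positive control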
MITF confirm: MITF inhibitors, retest of hits, confirmation, biochemical, AlphaScreen, triplicate; shares compounds with MITF primary; AlphaScreen MITF homodimerization, biotin/His-MITF beads; inhibition, % at 2.6 µM; 4,700 compounds, 16% hits; AID 1259372, 2018;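 active = inhibition above a cutoff derived from the DMSO control wells, cut at about 28% in these data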;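 note: 0% = MITF dimer wells with DMSO only; inhibitors lower the bead chemiluminescence by keeping MITF from dimerizing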
AlphaScreen DR: AlphaScreen optical interference compounds, dose response, counter-screen, biochemical, HTS | shares compounds with MITF primary | AlphaScreen optical interference counterscreen, cell-free | IC50, µM | 480 compounds, 6% hits | AID 1259373, 2018; call rule not given here
AlphaScreen intf2: AlphaScreen optical interference compounds, counter-screen for MITF inhibitor project, biochemical, triplicate; shares compounds with MITF primary; LysRS AlphaScreen counterscreen, signal interference; inhibition, % at 2.6 µM; 4,700 compounds, 7.6% hits;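 active = inhibition above a cutoff derived from the DMSO control wells, cut at about 30% in these data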
Numbers without * were called inactive; nt = no result given.

SMILES	FBW7 act	MITF primary	TEAD-YAP block	GPR151 ag	MITF confirm	AlphaScreen intf2	others
O=C1N/C(=C/c2cccn2-c2ccccc2)C(=O)N1Cc1ccccc1F	0	55*	13	-1	3	0
COc1ccccc1CN1CCN(Cc2ccco2)CC1	0	77*	-6	0	0	12
O=[N+]([O-])c1ccccc1CN1CCN(C2CCCCC2)CC1	0	64*	-5	1	0	0
COc1cccc(OC)c1C(=O)NC(=S)Nc1ccc(Br)cn1	0	-2	-17	-1	nt	nt
Cc1ccccc1CN1CCC(N2CCC(C(=O)N3CCCC3)CC2)CC1	0	2	6	1	nt	nt
CN(C)CCNC(=S)N1CCN(S(=O)(=O)c2ccccc2[N+](=O)[O-])CC1	0	73*	7	4	-2	9
CCCCOc1ccc(C(=O)Nc2nc(-c3ccccc3)c(C(=O)OCC)s2)cc1	0	3	7	0	nt	nt
COc1ccc(C(=O)CSc2nc3sc4c(c3c(=O)n2-c2ccccc2)CCC4)cc1OC	0	-2	14	1	nt	nt
CCOC(=O)c1ccc2c(c1)C1C=CCC1C(c1ccc(F)cc1)N2 (stereo not drawn)	0	8	4	-1	nt	nt
CCOc1ccc(CN2CCN(Cc3ccc(CC)cc3)CC2)cc1	0	75*	12	1	11	6
O=C(OCC(=O)c1ccc([N+](=O)[O-])cc1)C(=O)OCC(=O)c1ccc([N+](=O)[O-])cc1	-1	61*	3	0	8	29
COc1cc(CN(C)CCc2ccccn2)cc(OC)c1OC	0	74*	3	0	12	19
COC(=O)c1ccccc1OCCCCN1CC(C)OC(C)C1 (stereo not drawn)	0	63*	1	0	1	14
CC1=NN(c2cc(C)cc(C)c2)C(=O)C1	0	7	3	0	nt	nt
Cc1ccc(C(=O)Nc2cccc(NC(=O)c3ccccc3Cl)c2)cc1[N+](=O)[O-]	0	7	-4	-1	nt	nt
Cc1ccc2cc(C#N)c(N3CCCN(C(=O)c4ccco4)CC3)nc2c1C	0	4	4	-1	nt	nt
O=c1[nH]c2ccccc2n1CN1CCOCC1	0	90*	-3	2	5	11
Cc1ccc(C(=O)NN(C)C)o1	0	91*	-4	0	4	12
Cc1cc(C)nc(Nc2cccc(O)c2)n1	0	-1	18	-1	nt	nt
CC1=C(C#N)c2nc(N)c(C#N)c(C)c2/C1=C/c1ccc(-c2ccc(Cl)c(C(=O)O)c2)o1	-1	16	1	0	nt	nt
O=C1OC(c2ccc(Cl)cc2)=N/C1=C\c1ccc(Br)cc1	0	2	-4	1	nt	nt
Cc1ccc(NCc2ccncc2)c(Br)c1	0	69*	-2	0	-7	-5
Cc1ccc(S(=O)(=O)c2cn(C)c3cc(N4CCCC4)c(F)cc3c2=O)cc1	0	3	7	0	nt	nt
CCOC(=O)N1CCc2c(sc(NCc3ccc(OCC)cc3)c2C(=O)Nc2cc(OC)ccc2OC)C1	0	4	3	0	nt	nt
O=C(Nc1ccc(N2CCCC2)cc1)c1cc([N+](=O)[O-])ccc1N1CCOCC1	0	8	-10	2	nt	nt
SMILES	FBW7 act	MITF primary	TEAD-YAP block	GPR151 ag	MITF confirm	AlphaScreen intf2	others
CCCCC1=CC2=C(c3ccco3)C(=O)C(C)(OC(=O)c3ccc(OC)cc3)C(=O)C2=CO1 (stereo not drawn)	0	21	nt	-1	nt	nt
COc1ccccc1-n1c(C)cc(/C=C2/C(=N)N3C=C(C)SC3=NC2=O)c1C	0	15	5	1	nt	nt
Cc1cc(C)cc(C(=O)O/N=C(\N)c2ccccn2)c1	0	15	-44	-1	nt	nt
COc1cccc(CN2CCN(C3CCCCC3OC)CC2)c1OC (stereo not drawn)	0	74*	4	0	7	11
O=C(CC1S/C(=N/N=C2\CSC(=O)N2)NC1=O)Nc1ccc(F)cc1 (stereo not drawn)	0	61*	0	1	49*	99*
Cc1ccc(OCCN2CC(C)OC(C)C2)c([N+](=O)[O-])c1 (stereo not drawn)	0	76*	-1	-2	16	-5
COC(=O)c1ccccc1-c1cc(C)cc2c1OC(CNC(=O)c1n[nH]c(=O)[nH]1)C2 (stereo not drawn)	0	-25	11	1	nt	nt
Cc1ccc([N+](=O)[O-])cc1S(=O)(=O)Nc1ccc(Nc2ncccc2[N+](=O)[O-])cc1	0	97*	-8	1	97*	-6	AlphaScreen DR=>6.6
COc1ccc(CN2CCN(Cc3ccco3)CC2)c(OC)c1OC	0	55*	0	-1	4	0
Fc1cccc(CN2CCN(C3CCCCC3)CC2)c1	0	72*	10	0	7	12
Cc1nn2c(nc(N3CCCCCC3)c3ccccc32)c1C=O	0	62*	-10	2	6	6
COC(=O)CN(C(C)=O)C(c1ccccc1)c1cc(Br)ccc1NC(=O)c1ccccc1Cl (stereo not drawn)	0	12	5	0	nt	nt
C=CCN(CC=C)S(=O)(=O)c1ccc(C(N)=O)cc1	0	-25	0	-1	nt	nt
O=c1[nH]c2ccccc2c(=O)n1CCCN1CCOCC1	0	11	-1	-1	nt	nt
CC1=C/C(=N/Nc2nc3ccccc3[nH]2)CC(C)(C)C1	-1	10	-22	1	nt	nt
CC(=O)Oc1cccc(C(=O)Nc2cc(C(=O)O)ccc2C)c1	0	102*	15	1	7	18
O=[N+]([O-])c1ccccc1CN1CCN(c2ccccn2)CC1	0	54*	8	0	1	-3
CCn1c2ccccc2c2cc(/C=N/O)ccc21	1	14	12	0	nt	nt
O=C1CCCN1CCn1cnc2c(NCc3nc4ccccc4[nH]3)nc(Nc3ccncn3)nc21	0	6	-9	0	nt	nt
COc1ccc(-n2nc3cc(C)c(NC(=O)c4ccccc4[N+](=O)[O-])cc3n2)cc1	0	-7	-18	0	nt	nt
CCOc1ccc(CN2CCC(C(=O)NCc3ccco3)CC2)cc1	0	83*	2	-2	14	14
CCN1CCN(CCCOc2cccc(C(F)(F)F)c2)CC1	0	56*	16	0	14	10
CCc1ccc(N2N=C(C)/C(=C/c3ccc(O)cc3)C2=O)cc1	0	12	-8	0	nt	nt

Screening data from PubChem BioAssay.
